Results: PubChem BioAssay (NCATS)
Inconclusive results are not listed. Calls of active or inactive are those of the source. Calls come from the whole dose curve; as a rule, active = well fitted curve in the direction sought with a large enough effect; inconclusive = small, poorly fitted or top-dose-only effect, or another doubt; inactive = no such curve, though single readings can be large; an effect the other way counts as inactive or inconclusive.

Key:
[1] = biological target: Calcium and integrin-binding protein 1 (Homo sapiens) (UniProt Q99828); test: Primary qHTS for Identification of Calcium Integrin Binding Protein 1 (CIB1) Competitor (AID 1508620);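 note: GST tagged CIB1 binding a fluorescein labelled alphaIIb integrin peptide tracer; top concentration of the series differs between compounds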
How it was run: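 Fluorescence polarization competition: GST-tagged CIB1 (1 uM final) preincubated with compound 15 min at room temperature, then FITC-labelled alphaIIb peptide (100 nM final) added. After 15 min at room temperature, polarization read at Ex 480/Em 540.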

[2] = Primary qHTS for inhibitors of nuclear receptor binding SET domain protein 2 (NSD2) in an isogenic RCH-ACV NSD2 p.E1099K mutant (9B) (AID 1645876); note: nearly all actives have a fitted effect of over 70% in size
[3] = Primary qHTS for inhibitors of nuclear receptor binding SET domain protein 2 (NSD2) in an RCH-ACV wild type WT cells (2C) (AID 1645877); note: nearly all actives have a fitted effect of over 70% in size
% is set by controls: 0 for no effect and ±100 for the full control effect.

Sequence of Calcium and integrin-binding protein 1 (Homo sapiens) (Q99828 whole entry, looked up): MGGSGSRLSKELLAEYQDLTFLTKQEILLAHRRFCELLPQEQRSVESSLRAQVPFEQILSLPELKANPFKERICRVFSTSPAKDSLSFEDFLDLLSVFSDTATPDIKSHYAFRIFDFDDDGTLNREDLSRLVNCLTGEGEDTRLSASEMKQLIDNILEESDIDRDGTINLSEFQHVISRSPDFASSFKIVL

CC[C@H]1OC(=O)[C@H](C)[C@@H](O[C@H]2C[C@@](C)(OC)[C@@H](O)[C@H](C)O2)C(C)[C@@H](O[C@@H]2O[C@H](C)C[C@H](N(C)C)[C@H]2O)[C@](C)(O)C[C@@H](C)CN(C)[C@H](C)[C@@H](O)[C@]1(C)O (stereo partly specified)
inactive: Potency [1] | Potency [2] | Potency [3]

C=CC(C)(CCC=C(C)C)O[C@@H]1O[C@H](CO)[C@@H](O)[C@H](O)[C@H]1O (stereo partly specified)
inactive: Potency [1] | Potency [2] | Potency [3]

C[C@H](O)C(O)(C(=O)OCc1ccccc1NC(=O)CCC(N)C(=O)O)[C@H](C)O (stereo partly specified)
inactive: Potency [1] | Potency [2] | Potency [3]

CC(O)/C=C/C1(O)C(C)C(O)C(O[C@@H]2O[C@H](CO)[C@@H](O)[C@H](O)[C@H]2O)CC1(C)C (stereo partly specified)
inactive: Potency [1] | Potency [2] | Potency [3]

OC[C@H]1O[C@@H](O[C@H]2[C@H](O)[C@@H](CO)O[C@@H](OCc3ccccc3)[C@@H]2O[C@@H]2OC[C@](O)(CO)[C@H]2O)[C@H](O)[C@@H](O)[C@@H]1O
inactive: Potency [1] | Potency [2] | Potency [3]

C[C@H]1CC(=O)C2=C(C1)C(O)C(O)[C@@]1(O)[C@H]2C(=O)c2cccc(O)c2[C@@H]1O (stereo partly specified)
inactive: Potency [1] | Potency [2] | Potency [3]

COC(=O)C1=COC(O[C@@H]2O[C@H](COC(=O)/C=C/c3ccc(O)cc3)[C@@H](O)[C@H](O)[C@H]2O)C2C(CO)=CCC12 (stereo partly specified)
inactive: Potency [1] | Potency [2] | Potency [3]

COC(=O)C[C@@H]1C(C(=O)O)=CO[C@@H](O[C@@H]2O[C@H](CO)[C@@H](O)[C@H](O)[C@H]2O)/C1=C\COC(=O)/C=C/c1ccc(O)c(OC)c1
inactive: Potency [1] | Potency [2] | Potency [3]

CC1=CC(=O)[C@]2(O[C@@H]3O[C@@H](C)[C@H](O)[C@@H](O)[C@H]3O)C=CO[C@@H](O[C@@H]3O[C@H](CO)[C@@H](O)[C@H](O)[C@H]3O)[C@H]12
inactive: Potency [1] | Potency [2] | Potency [3]

CC1=C2C(=O)C=C(CO[C@@H]3O[C@H](CO)[C@@H](O)[C@H](O)[C@H]3O)[C@@H]2[C@H]2OC(=O)[C@H](C)[C@@H]2CC1
inactive: Potency [1] | Potency [2] | Potency [3]

O=C(OC[C@H]1O[C@@H](Oc2ccccc2CO)[C@H](O)[C@@H](O)[C@@H]1O)c1ccccc1
inactive: Potency [1] | Potency [2] | Potency [3]

CC(C)c1ccc2c(c1)[C@H](O)CC1[C@@](C)(C(=O)O)CCC[C@]21C (stereo partly specified)
inactive: Potency [1] | Potency [2] | Potency [3]

CC(=O)O[C@H]1[C@H](OC(=O)C(C)C)[C@]2(C)OC3(CC[C@]2(C)[C@H]2CCC[C@]4(CO4)[C@]12C)COC(=O)C3 (stereo partly specified)
inactive: Potency [1] | Potency [2] | Potency [3]

CC1(C)CC[C@]2(C(=O)O)CC[C@]3(C)C(=CCC4[C@@]5(C)CC[C@H](O[C@@H]6O[C@H](C(=O)O)[C@@H](O)[C@H](O)[C@H]6O)C(C)(C)C5CC[C@]43C)C2C1 (stereo partly specified)
inactive: Potency [1] | Potency [2] | Potency [3]

CC1(C)CC[C@]2(C(=O)O[C@@H]3O[C@H](CO)[C@@H](O)[C@H](O)[C@H]3O)CC[C@]3(C)C(=CCC4[C@@]5(C)CC[C@H](OC6OC(C(=O)O)C(OC7OC(CO)C(O)C(O)C7O)C(O)C6O)C(C)(C)C5CC[C@]43C)C2C1 (stereo partly specified)
inactive: Potency [1] | activity change, negative = viability loss [2] -8.98% [at 9.23 µM] | activity change, negative = cell killing [3] -22.4% [at 9.23 µM]

C#CCCCn1cc(-c2cccc3c2N[C@@H](C)CC(=O)N3)cn1
inactive: Potency [1] | Potency [2] | Potency [3]

CC(=O)/C=C/C1(O)C(C)=CC(=O)CC1(C)C (stereo unspecified)
inactive: Potency [1] | Potency [2] | Potency [3]

O=C(OC[C@H]1O[C@H](O[C@H]2CO[C@H](CO)[C@@H](O)[C@@H]2O)[C@H](O)[C@@H](O)[C@H]1O)c1ccccc1
inactive: Potency [1] | Potency [2] | Potency [3]

COc1cc2c(c(O)c1OC/C=C(\C)CC/C=C(/C)CCC=C(C)C)CN(C(CCC(=O)O)C(=O)O)C2=O (stereo unspecified)
inactive: Potency [1] | Potency [2] | Potency [3]

C[C@H]1[C@H](C)C[C@@H](C(=O)O)C2CC[C@]3(C)C(=CC[C@@H]4[C@@]5(C)CC[C@H](O)C(C)(C)[C@@H]5CC[C@]43C)[C@@H]21 (stereo partly specified)
inactive: Potency [1] | Potency [2] | Potency [3]

CC(C)C1(O)NC(=O)C(CC2(O)c3ccccc3N3C(=O)C(C)(C)NC32)n2c1nc1ccccc1c2=O (stereo unspecified)
inactive: Potency [1] | Potency [2] | Potency [3]

C[C@@H]1O[C@@H](O[C@H]2[C@H](O[C@H]3[C@H](O[C@H]4CC[C@@]5(C)C(CC[C@]6(C)C5CC=C5[C@@H]7CC(C)(C)C[C@@H](O)[C@]7(C)CC[C@]56C)[C@@]4(C)CO)O[C@H](C(=O)O)[C@@H](O)[C@@H]3O)O[C@H](C(=O)O)[C@H](O)[C@@H]2O)[C@H](O)[C@H](O)[C@H]1O (stereo partly specified)
inactive: Potency [1] | activity change, negative = viability loss [2] 4.66% [at 9.23 µM] | activity change, negative = cell killing [3] 2.89% [at 9.23 µM]
